{
  "source": "paper PMC4336329",
  "about": "(PLoS ONE, 2015)",
  "note": "Among all 310,000 compounds or so, about 2,200 (0.71%) showed an effect of 50% or more. The effect is printed as a negative number. This is one part of a sample in which strong results are shown more often than they occur.",
  "data": [
    {"biological_target": "human ether-à-go-go-related gene (hERG) potassium channel (human, UniProt Q12809)", "sequence (Q12809 whole entry, looked up)": "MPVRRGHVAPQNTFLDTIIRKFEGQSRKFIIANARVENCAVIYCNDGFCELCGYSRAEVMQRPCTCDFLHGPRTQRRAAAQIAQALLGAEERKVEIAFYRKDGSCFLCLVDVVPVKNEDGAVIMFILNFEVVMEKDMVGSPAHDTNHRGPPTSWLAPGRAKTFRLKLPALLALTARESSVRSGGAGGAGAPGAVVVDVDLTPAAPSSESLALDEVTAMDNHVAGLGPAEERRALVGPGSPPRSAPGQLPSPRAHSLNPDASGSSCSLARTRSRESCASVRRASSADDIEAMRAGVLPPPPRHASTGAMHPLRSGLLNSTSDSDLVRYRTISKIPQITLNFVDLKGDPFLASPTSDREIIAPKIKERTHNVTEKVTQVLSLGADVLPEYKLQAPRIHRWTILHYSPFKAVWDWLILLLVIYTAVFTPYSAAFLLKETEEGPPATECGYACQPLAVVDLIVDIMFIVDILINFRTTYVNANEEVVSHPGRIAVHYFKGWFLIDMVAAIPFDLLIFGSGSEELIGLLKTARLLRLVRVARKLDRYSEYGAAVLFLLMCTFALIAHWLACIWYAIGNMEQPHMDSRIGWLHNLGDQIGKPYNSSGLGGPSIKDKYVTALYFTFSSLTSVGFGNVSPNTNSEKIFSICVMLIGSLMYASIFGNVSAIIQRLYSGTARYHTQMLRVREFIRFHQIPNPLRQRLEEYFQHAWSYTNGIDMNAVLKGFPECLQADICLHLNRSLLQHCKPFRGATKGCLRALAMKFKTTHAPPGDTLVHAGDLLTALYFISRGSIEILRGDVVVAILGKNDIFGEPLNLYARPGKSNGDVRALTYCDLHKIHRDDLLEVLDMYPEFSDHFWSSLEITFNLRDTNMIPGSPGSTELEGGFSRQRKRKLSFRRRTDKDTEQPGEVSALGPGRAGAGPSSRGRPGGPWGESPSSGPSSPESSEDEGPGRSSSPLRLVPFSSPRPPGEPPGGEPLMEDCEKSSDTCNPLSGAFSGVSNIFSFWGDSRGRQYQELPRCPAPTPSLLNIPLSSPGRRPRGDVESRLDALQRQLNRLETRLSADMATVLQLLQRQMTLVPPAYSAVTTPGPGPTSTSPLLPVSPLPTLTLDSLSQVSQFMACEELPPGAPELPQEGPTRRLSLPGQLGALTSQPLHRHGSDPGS", "assay": "primary screen, population patch clamp on CHO cells stably expressing hERG; higher = less effect of the substance", "units": {"hERG current change (%, negative = inhibition) at 1uM": "%"}, "values": [
      {"smiles": "COc1ccc(-n2nnnc2SCC(=O)Nc2ccccc2N2CCOCC2)cc1", "hERG current change (%, negative = inhibition) at 1uM": -6.62},
      {"smiles": "CS(=O)(=O)N1CCc2cc(-c3csc(NC(=O)Cc4cccs4)n3)ccc21", "hERG current change (%, negative = inhibition) at 1uM": -5},
      {"smiles": "COc1ccc(OC)c(/C=N/N(C)c2ccccc2)c1", "hERG current change (%, negative = inhibition) at 1uM": 12.4},
      {"smiles": "Cc1ccc(C(=O)N(C)Cc2ccc(N3CCOCC3)cc2)cc1S(=O)(=O)NCc1ccccc1", "hERG current change (%, negative = inhibition) at 1uM": 1.2},
      {"smiles": "CCN1CCN(C(=O)c2cc3cc([N+](=O)[O-])ccc3oc2=O)CC1", "hERG current change (%, negative = inhibition) at 1uM": -1.11},
      {"smiles": "CCOC(=O)c1cnc2ccc(C(=O)OC)cc2c1NCCc1ccc(OC)c(OC)c1", "hERG current change (%, negative = inhibition) at 1uM": 0.861},
      {"smiles": "c1cncc(COC2CCCN(Cc3nc(-c4cccs4)no3)C2)c1", "note": "(centres unmarked)", "hERG current change (%, negative = inhibition) at 1uM": 15.7},
      {"smiles": "COc1cc2c(cc1OC)C(NC(=O)c1ccc(C)cc1)CC2=O", "note": "(centres unmarked)", "hERG current change (%, negative = inhibition) at 1uM": 7.58},
      {"smiles": "CCOc1ccc(CN(C)CC(O)COC(c2ccc(OC)cc2)c2ccc(OC)cc2)cc1", "note": "(centres unmarked)", "hERG current change (%, negative = inhibition) at 1uM": -81.9},
      {"smiles": "CCOc1ccc(-n2c(-c3ccc(Cl)cc3)c[n+]3c2SCC3)cc1.[Br-]", "hERG current change (%, negative = inhibition) at 1uM": -60.8},
      {"smiles": "Cc1ccc2c(c1)N(C(=O)CCC(=O)NCCCN1CCOCC1)CCO2", "hERG current change (%, negative = inhibition) at 1uM": 13.9},
      {"smiles": "CC1CC(C)CN(S(=O)(=O)c2ccc(Oc3ccc([N+](=O)[O-])cc3)cc2)C1", "note": "(centres unmarked)", "hERG current change (%, negative = inhibition) at 1uM": 14.4},
      {"smiles": "Cc1occc1-c1nnc(SCC(=O)NC2CCCC2)n1-c1ccccc1", "hERG current change (%, negative = inhibition) at 1uM": 0.492},
      {"smiles": "O=C(CCc1ccccc1)Nc1sc2c(c1C(=O)O)CCCC2", "hERG current change (%, negative = inhibition) at 1uM": 20.1},
      {"smiles": "CN(C)CCn1cnc2c(c1=N)C(c1ccccc1)c1ccc3ccccc3c1O2", "note": "(centres unmarked)", "hERG current change (%, negative = inhibition) at 1uM": -78.1},
      {"smiles": "COc1ccc(C(=O)N2CCC(C(=O)Nc3ccc(OC)c(OC)c3)CC2)cc1", "hERG current change (%, negative = inhibition) at 1uM": 10.7},
      {"smiles": "COc1ccc(NC(=O)CN2CCC(C(N)=O)CC2)cc1", "hERG current change (%, negative = inhibition) at 1uM": 2.62},
      {"smiles": "CCn1c(SCC(=O)Nc2nonc2C)nnc1-c1ccoc1C", "hERG current change (%, negative = inhibition) at 1uM": 7.63},
      {"smiles": "Cc1cccc(OCC(=O)Nc2ccc3c(c2)nc(CCN2CCC(C)CC2)n3C)c1", "hERG current change (%, negative = inhibition) at 1uM": -47.9},
      {"smiles": "C=C(C)COc1ccc(-c2nc(N)ncc2Oc2ccc(OC)cc2)c(O)c1", "hERG current change (%, negative = inhibition) at 1uM": -5.45},
      {"smiles": "COc1ccc(CNC(=O)CSc2nnc3c(n2)[nH]c2ccc(OC)cc23)cc1", "hERG current change (%, negative = inhibition) at 1uM": 11.1},
      {"smiles": "Cc1ccc(C)c(-n2c(C)nc3ccccc3c2=O)c1", "hERG current change (%, negative = inhibition) at 1uM": 13.2},
      {"smiles": "O=C1CCC(C(=O)N2CCC(CO)(Cc3ccc(Cl)cc3)CC2)=NN1", "hERG current change (%, negative = inhibition) at 1uM": 2.9},
      {"smiles": "O=C1CC2(CCN(C(=O)c3ccc(Br)cc3)CC2)Oc2ccccc21", "hERG current change (%, negative = inhibition) at 1uM": -30.8},
      {"smiles": "Cc1ccc(CN2CCN(Cc3cccn3-c3ccc(Cl)cn3)CC2CCO)o1", "note": "(centres unmarked)", "hERG current change (%, negative = inhibition) at 1uM": 0.259},
      {"smiles": "O=C(O)CC(c1cccc(O)c1)N1Cc2ccccc2C1=O", "note": "(centres unmarked)", "hERG current change (%, negative = inhibition) at 1uM": 12},
      {"smiles": "Cc1ccccc1N=C/C=C1\\N(C)c2ccccc2C1(C)C", "hERG current change (%, negative = inhibition) at 1uM": -51.2},
      {"smiles": "O=C1CCN(Cc2ccccc2)CCN1[C@H](CSc1ccccc1)c1ccccc1", "hERG current change (%, negative = inhibition) at 1uM": 2.25},
      {"smiles": "CC(=O)Nc1ccc(Oc2sc(C(=O)c3ccccc3)c(N)c2C#N)cc1", "hERG current change (%, negative = inhibition) at 1uM": 9.56},
      {"smiles": "CCN1CCN(c2c(Cl)cccc2NC(=O)c2ccc(Br)o2)CC1", "hERG current change (%, negative = inhibition) at 1uM": -59.3},
      {"smiles": "COc1ccc(OC)c(N2C(=O)CC(Cc3cc(C)cc(C)c3)C2=O)c1", "note": "(centres unmarked)", "hERG current change (%, negative = inhibition) at 1uM": 5.71},
      {"smiles": "COc1ccc(Cc2noc(CN3CCCN(C4Cc5ccccc5C4)CC3)n2)cc1OC", "hERG current change (%, negative = inhibition) at 1uM": -44.4},
      {"smiles": "O=C(CN1CCN(C(=O)c2ccccc2)CC1)Nc1ccc(Br)cn1", "hERG current change (%, negative = inhibition) at 1uM": -72.1},
      {"smiles": "CCN(C(=O)CSc1n[nH]c(-c2cccs2)n1)C1CCS(=O)(=O)C1", "note": "(centres unmarked)", "hERG current change (%, negative = inhibition) at 1uM": 11.8},
      {"smiles": "Cc1nc2cc(NCc3nc4ccccc4n3Cc3ccccc3)ccc2n1C", "hERG current change (%, negative = inhibition) at 1uM": -61.7},
      {"smiles": "COc1ccc(/C=N/NC(=O)c2cccc(Br)c2)cc1CN1CCOCC1", "hERG current change (%, negative = inhibition) at 1uM": -38.5},
      {"smiles": "Cc1n(C)c2cc(Cl)ccc2[n+]1Cc1ccccc1.[I-]", "hERG current change (%, negative = inhibition) at 1uM": 4.11},
      {"smiles": "COc1ccc(N2CCN(CCCNC(=O)c3cc4sccc4n3C)CC2)cc1", "hERG current change (%, negative = inhibition) at 1uM": -77.7},
      {"smiles": "CCCNC(=O)N1[C@H]2CC[C@@H]1C(C(=O)OC)=C(c1ccc3ccccc3c1)C2", "hERG current change (%, negative = inhibition) at 1uM": 4.04},
      {"smiles": "Cc1cc2oc(C(=O)N(Cc3ccccc3)c3ccccn3)cc(=O)c2cc1Cl", "hERG current change (%, negative = inhibition) at 1uM": 10.6},
      {"smiles": "O=C(CN1CCc2ccccc2C1)Nc1ccccc1C(=O)NC1CC1", "hERG current change (%, negative = inhibition) at 1uM": 3.95},
      {"smiles": "COc1ccc(C[C@H]2CN3C(=NC[C@@H]3Cc3ccccc3)N2CCNC(=O)CCC2CCCCC2)cc1", "hERG current change (%, negative = inhibition) at 1uM": -60.4},
      {"smiles": "N=c1c2c(-c3ccccc3)c(-c3ccccc3)n(Cc3ccccc3)c2ncn1CCCn1ccnc1", "hERG current change (%, negative = inhibition) at 1uM": -32},
      {"smiles": "Cl.Fc1ccc(CN2C3=NCCCN3c3ccccc32)cc1", "hERG current change (%, negative = inhibition) at 1uM": -32.8}
    ]}
  ]
}
